Screening results: PubChem BioAssay, several laboratories
Most compounds without a hit are left out; they make up all but 4% or so of the library.
aDG glyco up: alpha-DG glycosylation activation. Pro5-aDG cells, alpha-DG glycosylation AlphaScreen (IIH6); 0% Pro5, 100% B10-LARGE cell signal. activation, % at 10 µM. actives 0.22% (n = 360,000). AID 624168;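 active means activation of at least 8% versus controls, or a plate z-score of at least 8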;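 further: Pro5 are CHO cells carrying HIG-tagged alpha-DG that lacks glycosylation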
ADAM10 inh: inhibits human ADAM10. recombinant ADAM10, EDANS/DABCYL FRET peptide cleavage, 3 h. inhibition, % at 7 µM. actives 0.62% (n = 370,000);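 active means inhibition above a per-campaign cutoff equal to the mean of compounds falling between control-based bounds plus 3 SD, cut at about 20% in these data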;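 further: 0% = DMSO wells while the 100% control is not disclosed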
Target sequence (O14672 214-748 limits assumed): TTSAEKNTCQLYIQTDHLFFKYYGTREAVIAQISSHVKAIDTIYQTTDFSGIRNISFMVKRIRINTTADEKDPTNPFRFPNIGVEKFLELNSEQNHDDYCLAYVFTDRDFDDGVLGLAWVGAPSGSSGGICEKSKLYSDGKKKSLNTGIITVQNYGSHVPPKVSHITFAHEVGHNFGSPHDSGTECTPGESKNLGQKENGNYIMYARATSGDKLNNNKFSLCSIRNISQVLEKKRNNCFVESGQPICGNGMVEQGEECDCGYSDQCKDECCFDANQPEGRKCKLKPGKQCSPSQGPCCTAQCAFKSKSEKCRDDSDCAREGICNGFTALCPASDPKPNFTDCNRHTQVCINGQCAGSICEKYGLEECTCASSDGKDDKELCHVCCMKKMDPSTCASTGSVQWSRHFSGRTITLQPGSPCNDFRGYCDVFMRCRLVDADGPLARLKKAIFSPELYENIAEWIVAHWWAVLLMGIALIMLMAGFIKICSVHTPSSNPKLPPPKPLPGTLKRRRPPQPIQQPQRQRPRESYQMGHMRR
NR3A LBD binder: NR3A (human) ligand-binding domain modulation; NR3A LBD differential scanning fluorimetry, Tm shift; 0% = protein alone, 100% = glycine-bound protein; Tm shift relative to glycine control, % at 25 µM; actives 2.5% (n = 340,000);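 active means melting temperature shift of at least 10% of the positive control shift, at one fixed dose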
FAS TE block: blocks the thioesterase domain of human fatty acid synthase; P49327; recombinant FAS-TE, OMFH fluorogenic substrate, fluorescence endpoint; inhibition, % at 15 µM; actives 0.67% (n = 360,000); AID 602261;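 active means compounds whose normalised, plate-corrected inhibition of enzyme fluorescence in the single-dose primary screen is 50% or more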;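 further: 0% = DMSO with enzyme and 100% = substrate without enzyme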
ADAM17 inh: inhibitors of human ADAM17 | recombinant ADAM17, EDANS/DABCYL FRET peptide cleavage | AID 720648 | P78536 | inhibition, % at 6.95 µM | actives 0.83% (n = 370,000);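 active means inhibition above the mean of compounds lying between control limits plus 3 SD, set per campaign, cut at about 8.5% in these data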;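 further: 0% = DMSO-only wells as the low control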
FAS-TE inh conf: FAS thioesterase (human) inhibition, confirmation; shares compounds with FAS TE block; recombinant FAS-TE, OMFH fluorogenic substrate, fluorescence; inhibition, % at 15 µM; actives 45% (n = 2,300); AID 624325;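 active means compounds inhibiting the enzyme by at least 50% at 15 µM in any one of the replicates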;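 further: 0% = enzyme with DMSO only and 100% = wells lacking enzyme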
Active calls of the source: *; i = inactive; x = no result shown.

SMILES | aDG glyco up | ADAM10 inh | NR3A LBD binder | FAS TE block | ADAM17 inh | FAS-TE inh conf
CCNc1ccc(S(=O)(=O)N(C)C)cc1NCC(=O)Nc1ccc(F)c(Cl)c1 | 0 | 12 | -3 | 58* | 1 | 39*
CC(NC(=O)Cn1cc([N+](=O)[O-])cn1)c1ccc(C(C)(C)C)cc1 (configuration not stated) | 0 | 3 | 0 | 76* | -1 | 55*
COc1cccc(-c2cnc3c(NC=O)cc(-c4ccc(S(C)(=O)=O)cc4)cn23)c1 | 0 | -32 | x | 55* | -7 | 56*
C[C@@H]1CCCCO[C@H](CN(C)C(=O)Nc2cccc3ccccc23)[C@@H](C)CN([C@H](C)CO)C(=O)c2cc(NC(=O)c3ccccc3)ccc2O1 | 0 | -26 | x | 78* | -10 | 0
Cc1cccc(OCC(=O)Nc2ccc(C(=O)Nc3ccccc3C(=O)O)cc2)c1 | 0 | 1 | x | 17 | 6 | x
CN(C(=O)COC(=O)c1cc([N+](=O)[O-])ccc1N1CCOCC1)C1CCCCC1 | 0 | 0 | x | 89* | -1 | 93*
O=C1C=C(c2ccc(Cl)c(C(F)(F)F)c2)C[C@@H](c2ccc(F)cc2)C1 | 0 | 16 | -13 | 53* | 7 | 32
Cc1ccc2c(c1)[C@H]1[C@H](CO2)[C@H](c2ccccc2)[C@]2(C)C(=O)Nc3ccc(Br)cc3C(=O)N12 | 0 | 20 | -2 | 96* | 9 | 26
Cc1onc(-c2ccccc2)c1C(=O)N/N=C/c1ccco1 | 0 | -7 | -1 | -2 | -3 | x
O=C(Nc1ccc(Cl)cc1)c1ccc2c(c1)OCO2 | 0 | -16 | -6 | 2 | -5 | x
CCc1ccc(NC(=O)COc2ccc(F)cc2C(=O)c2cnn(-c3ccccc3)c2)cc1 | 0 | -8 | -3 | 53* | -7 | 0
O=C1OCCN1C(=O)[C@H]1[C@H](c2ccccc2)C(c2cccc(Cl)c2)=NN1c1ccc(Br)cc1 | 0 | i | 7 | 49 | -131 | x
CCCCCCCOC(=O)c1nc(Cl)c(Cl)c(N)c1Cl | 0 | 16 | 2 | 54* | 6 | 35
Nc1[nH]c(C(=O)c2ccccc2)c(-c2ccc(Cl)cc2)c1C(=O)NCc1ccco1 | 1 | 3 | x | -4 | 0 | x
COCCn1c(Cc2ccccc2)nnc1SCC(=O)NC1CC1 | 0 | -3 | 0 | -7 | -6 | x
Cc1noc(C)c1C(=O)N1CCC2(CC1)Oc1ccc(F)cc1C(=O)C21CC(c2ccc(Cl)cc2)=NO1 (configuration not stated) | 0 | 12 | 0 | 94* | 6 | 22
CCOC(=O)c1c(SCc2ccccc2)n[nH]c1N | 0 | 2 | -5 | -8 | 2 | x
CCCCCc1nc2sc3c(c2c(=O)n1NC(=O)c1ccc([N+](=O)[O-])cc1)CC(C)(C)OC3 | 0 | 10 | 12* | 78* | 6 | 63*
O=C(Nc1ccccc1N1CCCC1)C1CCN(S(=O)(=O)c2cccc(C(F)(F)F)c2)CC1 | 0 | 4 | -6 | 18 | -1 | x
CCN(C(=O)COC(=O)c1cc([N+](=O)[O-])ccc1N1CCOCC1)C1CCCCC1 | 0 | 1 | 0 | 86* | 0 | 92*
CC(=O)N1CCN(S(=O)(=O)c2cccc(C(=O)OCc3ccc(C(C)(C)C)cc3)c2)CC1 | 2 | 3 | -5 | 88* | 4 | 51*
Cc1ccc(N2C(S)=C(C#N)C(=O)NC23CCCCC3)cc1 | 0 | -1 | 0 | -6 | -1 | x
CC(=O)NC(CCS(C)(=O)=O)C(=O)Nc1cccc2ccccc12 (configuration not stated) | 0 | -6 | -2 | -4 | -1 | x
CC(C)C[C@@]12C(=O)N(c3cccc(Cl)c3)C(=O)N1[C@H](c1ccc(Cl)cc1)[C@@H]1C(=O)N(C3CCCCC3)C(=O)[C@@H]12 | 1 | -1 | -5 | 90* | -3 | 28
CC(C)(C)NC(=O)CC1C[C@H](C(=O)N2CCOCC2)[C@@]2(CCC3CCCC3)c3[nH]c4ccccc4c3CCN2C1=O (some centres not stated) | 0 | 3 | -3 | 81* | 2 | 76*
SMILES | aDG glyco up | ADAM10 inh | NR3A LBD binder | FAS TE block | ADAM17 inh | FAS-TE inh conf
N/C(=N\OC(=O)CCCc1ccccc1)c1ccccc1 | 0 | 6 | 4 | 8 | -2 | x
O=C1CCC[C@@H]2C[C@@]3(C[C@@H]4CCN1[C@H]24)Nc1cc(Cl)c(Cl)cc1NC3=NCc1ccccc1 | 0 | 3 | -2 | 52* | -3 | 36
C=CCNC(=O)/C(=C\c1ccco1)NC(=O)c1ccco1 | 0 | -11 | 1 | -6 | -4 | x
O=C(COC(=O)c1cc([N+](=O)[O-])ccc1N1CCOCC1)Nc1ccc(Cl)cn1 | -1 | -8 | 2 | 71* | 1 | 59*
CCN(CC)S(=O)(=O)c1ccc(N=N/C(C(C)=O)=C(/C)O)cc1 | 0 | 1 | -2 | 2 | 0 | x
COc1ccc2cc(C3CC=C(COC(C)=O)CN3S(=O)(=O)c3ccccc3[N+](=O)[O-])n(C(=O)OC(C)(C)C)c2c1 (configuration not stated) | 0 | 13 | x | x | 5 | x
CC[C@@]12C(=O)N(c3ccc(OC)cc3)C(=O)N1[C@H](c1ccc(Cl)cc1)[C@@H]1C(=O)N(C3CCCCC3)C(=O)[C@@H]12 | 0 | 6 | -5 | 67* | -1 | 42
O=C(Nc1cccc(S(=O)(=O)N2CCCCC2)c1)c1ccc(S(=O)(=O)C(F)F)cc1 | 0 | 4 | -3 | 59* | -1 | 39
C[C@H](CO)N1C[C@H](C)[C@@H](CN(C)S(=O)(=O)c2cccs2)Oc2ccc(NC(=O)Nc3ccc4c(c3)OCO4)cc2C1=O | 0 | 0 | -2 | 4 | 3 | x
CCN(CC)C(=O)C1=C(C)N(Cc2ccc(F)cc2)C(=O)C(CC(=O)NC(c2ccccc2)c2ccccc2)C1 (configuration not stated) | 0 | 6 | x | 54* | 0 | 31*
Cc1ccccc1Nc1nc(N)c2ccccc2n1 | 0 | -4 | 6 | -5 | -2 | x
CSc1nc(-c2ccccc2)c(C#N)c(=O)[nH]1 | 0 | 0 | 0 | -5 | -5 | x
CCOC(=O)N1CCN(C(=O)c2cccc(S(=O)(=O)Nc3ccccc3Cl)c2)CC1 | 0 | -2 | 1 | -6 | -3 | x
Cc1cccc(C)c1N1CCN(C(c2ccnc3ccccc23)c2nnnn2-c2ccc3c(c2)OCCO3)CC1 (configuration not stated) | 0 | -13 | x | 79* | -2 | 2
O=C(CCCNC(=O)c1ccc(Cl)cc1)Nc1cccc(F)c1 | 0 | 5 | 0 | -3 | -2 | x
COC(=O)c1ccccc1NC(=O)c1nc(S(=O)(=O)Cc2ccccc2)ncc1Cl | 0 | -5 | -2 | 54* | -5 | 35
COc1cccc(NC(C)C(=O)Nc2cc([N+](=O)[O-])ccc2Cl)c1 (configuration not stated) | 0 | 0 | -2 | 56* | -3 | 58*
